Experimental findings from the supplement of paper PMC8975748 are described below.

Structures can show the parent of a compound that is named as a salt.

This experiment has as its system Saccharomyces cerevisiae BY4741 SeMeCo community. Kind of experiment: z-score of subpopulation abundance vs DMSO median, subpopulation auxotrophic for HU; higher = larger share of this subpopulation than in DMSO controls. The conditions noted are these: 10 µM; 24 h; SM minimal medium; subpopulation (auxotrophy): HU. How it is done:
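Fluorescent four-plasmid SeMeCo (self-establishing metabolically cooperating S. cerevisiae BY4741 community; plasmids pH-mRuby2, pL-mWasabi, pU-eCFP, pM-TagRFP657) was grown 24 h in minimal SM medium with each Selleck FDA-approved drug at 10 µM in 384-well plates. Cells were fixed and imaged by high-content confocal microscopy. For each auxotrophic subpopulation (and the prototroph), a z-score gives the deviation from the DMSO vehicle-control population median.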
Take `CCOC(=O)C1=C[C@]2(CC)CCCN3CCc4c(n1c1ccccc41)[C@@H]32` [Vinpocetine]: the “z-score of subpopulation abundance” value is -0.02.
With `CC[C@@H]1/C=C(\C)C[C@H](C)C[C@H](OC)[C@H]2O[C@@](O)(C(=O)C(=O)N3CCCC[C@H]3C(=O)O[C@H](/C(C)=C/[C@@H]3CC[C@@H](O)[C@H](OC)C3)[C@H](C)[C@@H](O)CC1=O)[C@H](C)C[C@@H]2OC` [Ascomycin (FK520)] the figure was 1.75; with `O=C(CCCN1CCN(c2ccccn2)CC1)c1ccc(F)cc1` [Azaperone], 0.16.
For `N[C@H]1CONC1=O` [L-Cycloserine], the “z-score of subpopulation abundance” value amounted to 1.14.
Next, `CCCCCNC(=N)N/N=C/c1c[nH]c2ccc(OC)cc12` [Tegaserod Maleate]: 0.48; `Clc1ccc(C(Cn2ccnc2)OCc2ccsc2Cl)c(Cl)c1` (stereo not given) [Tioconazole]: 10.2; `COc1cc(N)c(Cl)cc1C(=O)NC1CCN(CCCOc2ccc(F)cc2)CC1OC` (stereo not given) [Cisapride]: -0.01.
`O=C(Nc1ccc(Oc2ccc(Cl)cc2)c(Cl)c1)c1cc(I)cc(I)c1O` [Rafoxanide]: the “z-score of subpopulation abundance” value is -0.5.
On to `Cc1ncc([N+](=O)[O-])n1CCOC(=O)c1ccccc1` [Metronidazole Benzoate], for which the “z-score of subpopulation abundance” value was -1.
For the compound `NNc1nncc2ccccc12` [Hydralazine HCl], the “z-score of subpopulation abundance” value came to 0.18.
Next, `COC(=O)C1=C(C)NC(C)=C(C(=O)OC2CCCN(Cc3ccccc3)C2)C1c1cccc([N+](=O)[O-])c1` (stereo not given) [Benidipine HCl]: -0.01.
In the case of `CO/N=C(\C(=O)N[C@@H]1C(=O)N2C(C(=O)OC(C)OC(C)=O)=C(COC(N)=O)CS[C@H]12)c1ccco1` (stereo not given in full) [Cefuroxime axetil], the “z-score of subpopulation abundance” value came out at 0.15.
With `C=C1CCN([C@H](C)[C@](O)(Cn2cncn2)c2ccc(F)cc2F)CC1` [Efinaconazole] the figure was 2.02.
For `CN1CCCN=C1/C=C/c1cccc(O)c1` [Oxantel Pamoate], the “z-score of subpopulation abundance” value is -0.96.
With `CN(C/C=C/C#CC(C)(C)C)Cc1cccc2ccccc12` [Terbinafine HCl] the figure was 0.89; with `N#Cc1ccc(Oc2ccc3c(c2)COB3O)cc1` [Crisaborole (AN2728)], 3.15.
Next, `CC(=O)OCC[N+](C)(C)C` [Acetylcholine iodide]: -0.12; `CC(=O)OCC1=C(C(=O)O)N2C(=O)C(NC(=O)CSC(=NC(C)C)NC(C)C)C2SC1` (stereo not given) [Cefathiamidine]: -0.62; `CC[C@H]1OC(=O)[C@H](C)[C@@H](O[C@H]2C[C@@](C)(OC)[C@@H](O)[C@H](C)O2)[C@H](C)[C@@H](O[C@@H]2O[C@H](C)C[C@H](N(C)C)[C@H]2O)[C@](C)(O)C[C@@H](C)C(=O)[C@H](C)[C@H]2OC(=O)O[C@@]21C` [Erythromycin Cyclocarbonate]: 0.76.
Next, `COc1ccc2cc([C@H](C)C(=O)O)ccc2c1` [Naproxen]: -1.2.
On to `C[C@H]1COc2c(N3CCN(C)CC3)c(F)cc3c(=O)c(C(=O)O)cn1c23` [Levofloxacin], for which the “z-score of subpopulation abundance” value was -0.62.
As for `O=C(O)CCNC(=O)c1ccccc1` [Betamipron], the “z-score of subpopulation abundance” value is 0.19.
Next, `CC1(C)[C@H](C(=O)O)N2C(=O)C[C@H]2S1(=O)=O` [Sulbactam]: -0.07; `CCCCOc1ccc(CC(=O)NO)cc1` [Bufexamac]: 0.4.
Next, `CCC(=O)NS(=O)(=O)c1ccc(-c2c(-c3ccccc3)noc2C)cc1` [Parecoxib]: -0.34; `O=C1CCc2ccc(OCCCCN3CCN(c4cccc(Cl)c4Cl)CC3)cc2N1` [Aripiprazole]: 1.26; `CC(C)[N+](C)(CCOC(=O)C1c2ccccc2Oc2ccccc21)C(C)C` [Propantheline bromide]: -0.76.
Next, `CC(C(=O)O)c1ccc2c(c1)Cc1cccnc1O2` (stereo not given) [Pranoprofen]: 0.43; `C[C@H]1COc2c(C3(N)CC3)c(F)cc3c(=O)c(C(=O)O)cn1c23` [Pazufloxacin mesylate]: 0.48; `CCCc1nn(C)c2c(=O)[nH]c(-c3cc(S(=O)(=O)N4CCN(C)CC4)ccc3OCC)nc12` [Sildenafil]: 0.7.
Take `CC1=Nc2ccc(Cl)cc2S(=O)(=O)N1` [Diazoxide]: the “z-score of subpopulation abundance” value is -0.17.
For `O=C(O)c1cc(=O)c2c(OCC(O)COc3cccc4oc(C(=O)O)cc(=O)c34)cccc2o1` [Disodium Cromoglycate], the “z-score of subpopulation abundance” value amounted to 0.68.
With `CC1=C(C(=O)OCCN(Cc2ccccc2)c2ccccc2)C(c2cccc([N+](=O)[O-])c2)C(P2(=O)OCC(C)(C)CO2)=C(C)N1` (stereo not given) [Efonidipine] the figure was 1.86.
Next, `COc1ncnc(NS(=O)(=O)c2ccc(N)cc2)c1OC` [Sulfadoxine]: 0.53; `CO[C@H]1C[C@@H]2CC[C@@H](C)[C@@](O)(O2)C(=O)C(=O)N2CCCC[C@H]2C(=O)O[C@H]([C@H](C)C[C@@H]2CC[C@@H](OC(=O)C(C)(CO)CO)[C@H](OC)C2)CC(=O)[C@H](C)/C=C(\C)[C@@H](O)[C@@H](OC)C(=O)[C@H](C)C[C@H](C)/C=C/C=C/C=C/1C`: 28; `CCCN1CCCC[C@H]1C(=O)Nc1c(C)cccc1C` [Ropivacaine HCl]: -0.21.
With `Nc1ccc(S(=O)(=O)Nc2nccs2)cc1` [Sulfathiazole], the “z-score of subpopulation abundance” value was -0.39.
With `CCc1cc(C(N)=S)ccn1` [Ethionamide] the figure was 0.19; with `NC(=O)N1c2ccccc2C=Cc2ccccc21` [Carbamazepine], -0.56; with `Cc1nc(NC(=O)N2CCC[C@H]2C(N)=O)sc1-c1ccnc(C(C)(C)C(F)(F)F)c1` [Alpelisib (BYL719)], 0.49.
